PubChem BioAssay AID1850 (Southern Research Specialized Biocontainment Screening …, 2009)
The whole screen tested about 310,000 compounds, of which about 1,000 (0.32%) were called active. These entries were drawn from the full list. Results with a measured potency or affinity are listed apart. Unmarked numbers belong to inactive results. How the calls were made is not given here.

Experiment: PhoP regulon inhibitors, Salmonella typhi PhoP promoter GFP reporter, confirmatory (AID 1850);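 further: 0% = induced wells with vehicle and 100% = uninduced wells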
Details: fluorescence, 4 h, at 50 µM, stronger effect = higher value

| Structure (SMILES) | inhibition |
| --- | --- |
| CCOC(=O)[C@H]1[C@H]2COc3ccccc3[C@@H]2N2C(=O)c3ccccc3NC(=O)[C@@]12C | -4.39% |
| CCCOc1ccc(-c2nc(N3CCN(C)CC3)c3ccccc3n2)cc1 | 9.86% |
| O=C(NC(c1ccccc1)c1cc(Cl)c2cccnc2c1O)c1cccnc1 (stereo unspecified) | -1.98% |
| O=C(O)COc1ccccc1C(Nc1ccccn1)c1cc(Cl)c2cccnc2c1O (stereo unspecified) | -6.17% |
| CC(=O)c1ccc(OCC(O)CN2CCN(CCO)CC2)cc1 (stereo unspecified) | -2.27% |
| O=C(COC(=O)CCCN1C(=O)c2cccc3cccc(c23)C1=O)Nc1cccc(C(F)(F)F)c1 | -5.09% |
| CCOc1ccc(OCCNC2CCCC2)cc1 | 6.72% |
| Cc1ccc(OCCCNC2CCCC2)cc1 | 2.57% |
| O=C(Oc1c(CN2CCOCC2)cc(Cl)c2cccnc12)c1ccccc1Cl | 4.13% |
| COCc1cc(CN2CCCC2)c(O)c2ncccc12 | -3.73% |
| O=C(Oc1c(CN2CCOCC2)cc(Cl)c2cccnc12)c1cccs1 | -0.05% |
| Oc1c(CN2CCN(c3ccccc3)CC2)cc(Br)c2cccnc12 | -1.71% |
| O=C(Nc1ccc(-c2nc3cccnc3s2)cc1)c1cccnc1Cl | 16.9% |
| CC(=O)Nc1ccc(S(=O)(=O)N2CCN(c3cc(C)nc4ncnn34)CC2)cc1 | -16.9% |
| O=C(Nc1ccccc1)Nc1ccc(F)cc1F | -5.6% |
| CC(=O)Nc1cccc(NC(=S)Nc2ccc(F)cc2F)c1 | 4.43% |
| CN(C)CCCN(C(=O)c1ccc2c(c1)CCCC2)c1nc2ccc(F)cc2s1 | 16.4% |
| CN(C)CCN(C(=O)C1=COCCO1)c1nc2ccc(F)cc2s1 | -3.62% |
| CN(C)CCCN(C(=O)C1=COCCO1)c1nc2ccc(Br)cc2s1 | -8.06% |
| Cc1ccc(C(=O)N(CCCN(C)C)c2nc3ccc(Cl)cc3s2)cc1C | 9.54% |
| Cc1cccc2sc(N(CCCN(C)C)C(=O)c3sc4ccccc4c3Cl)nc12 | -4.13% |
| CN(C)CCCN(C(=O)c1sc2ccccc2c1Cl)c1nc2ccc(F)cc2s1 | -7.99% |
| CCN(CC)CCN(C(=O)c1ccc2c(c1)CCCC2)c1nc2ccc(C)cc2s1 | -8.88% |
| CCOc1ccc2nc(N(CCCN(C)C)C(=O)c3ccc4c(c3)CCCC4)sc2c1 | 2.97% |
| Cc1cccc(Cl)c1OCCN1CCCC1 | -6.23% |
| O=C(NCCN1CCOCC1)/C(=C/c1ccc(Cl)cc1)NC(=O)c1ccccc1 | 0.05% |
